# “And” between values parts separate entries of the source, which are not always exact repeats. Identical values can stand only once. Results filed as inconclusive are left out. The source made the active and inactive calls.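 Rule for the calls, unless noted: active = normalized viability below 100% at a tested concentration; inactive = the rest.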
# How the values were obtained:
# [1] = test system: Aerobactin synthetase IucA (Klebsiella pneumoniae); assay: inhibition of K. pneumoniae IucA enzyme – biochemical, Tocris library, absorbance (AID 1345561; call rule not given here;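 note: 100% = enzyme without compound and 0% = no enzyme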); details: purified IucA enzyme assay, absorbance (OD) read-out; stronger effect = lower value;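 tested at 8 µM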
# [2] = viability loss in pontine glioma line – cell-based, SU-DIPG-XVII, MIPE5.0, CellTiter-Glo, qHTS, dose response (AID 1347060; cut-off not given, nearly all actives have AC50 up to about 26 µM;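 for AC50: cells exposed to compound for 48 hours before viability readout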); details: CellTiter-Glo ATP luminescence
# [3] = viability loss in pontine glioma line – cell-based, JHH-DIPG-1, MIPE4.0, CellTiter-Glo, qHTS, dose response (AID 1347062; cut-off not given, nearly all actives have AC50 up to about 27 µM;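 for AC50: cells exposed to compound for two days before readout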); details: JHH-DIPG-1 viability, CellTiter-Glo ATP luminescence
# [4] = viability loss in pontine glioma line – cell-based, SU-DIPG-XXV, MIPE5.0, CellTiter-Glo, qHTS, dose response (AID 1347065; cut-off not given, nearly all actives have AC50 up to about 26 µM;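 note: cells exposed to compound for 48 hours before ATP readout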); details: CellTiter-Glo ATP luminescence
# [5] = growth inhibition of DIPG cells – cell-based, MIPE4.0 library, CellTiter-Glo luminescence, qHTS (AID 1347066; cut-off not given, nearly all actives have AC50 up to about 30 µM;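 note: cells exposed to compound for 48 hours before readout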); details: SU-DIPG-VI viability, CellTiter-Glo ATP luminescence
# [6] = JHH-DIPG-1 glioma cell viability, MIPE5.0 library, CellTiter-Glo luminescence, qHTS (AID 1347067; cut-off not given, nearly all actives have AC50 up to about 26 µM;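 note: cells exposed to compound for 48 hours before readout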); details: JHH-DIPG-1 glioma viability, CellTiter-Glo ATP luminescence
# [7] = viability loss with induced miR-34 in A549 – imaging, A549 dox-inducible miR-34, nuclei and caspase counts, primary screen (AID 1347080;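 active = compounds whose cell count with miR-34 switched on is under 0.7 times the count with it off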); details: A549 miR-34 inducible, Hoechst nuclei count, 48 h
# [8] = MELAS cybrid and Rieske KO viability enhancers – cell-based, MELAS cybrids, Rieske KO mouse fibroblasts, CellTiter-Glo, primary screen (AID 1508586;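 active = mean z-score across replicates of 1.96 or higher in either the MELAS or the Rieske mutant cell line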;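 note: z relative to plate mean and SD of compound and empty wells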); details: low glucose
# [9] = galactose survival enhancers in mitochondrial complex I cybrids – cell-based, galactose medium, ATP luminescence, primary screen (AID 1645843;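 active = z-score of at least 1.8 in each of two replicates, scored against plate mean and spread of sample wells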;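 note: positive z means more ATP and so rescue of galactose-driven cybrid death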); details: complex I mutant cybrid cells, 72 h, stronger effect = higher value
# [10] = growth inhibition of DIPG cells – cell-based, MIPE5.0 library, qHTS (AID 1347068; cut-off not given, nearly all actives have IC50 up to about 30 µM); details: SU-DIPG-XXV viability
# [11] = viability loss in pontine glioma line – cell-based, SU-DIPG-IV, MIPE4.0, CellTiter-Glo, qHTS, dose response (AID 1347063; cut-off not given, nearly all actives have AC50 up to about 30 µM;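 note: compound exposure lasted 48 hours before the viability readout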); details: CellTiter-Glo ATP luminescence
# [12] = viability loss in pontine glioma line – cell-based, SU-DIPG-XIII, MIPE5.0, CellTiter-Glo, qHTS, dose response (AID 1347064; cut-off not given, nearly all actives have AC50 up to about 23 µM); details: CellTiter-Glo ATP luminescence
# [13] = viability loss in pontine glioma line – cell-based, SU-DIPG-XIII, MIPE4.0, CellTiter-Glo, qHTS, dose response (AID 1347061; cut-off not given, nearly all actives have AC50 up to about 37 µM;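 note: cells exposed to compound for 48 hours before readout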); details: CellTiter-Glo ATP luminescence
# [14] = P. berghei load reduction in hepatocytes – cell-based, HepG2, luciferase luminescence, HepG2 viability, primary screen (AID 624349; in the data active = parasite load remaining mostly below about 12%, no sharp cut-off; inactive = mostly above about 10%;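 note: 100% = mean of DMSO negative control wells on the same plate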); details: P. berghei liver stage in HepG2, luciferase luminescence, concentration not given here; parasite load remaining: stronger effect = lower value; viability: measured here: HepG2 viability without parasites
# [15] = compounds altering HSF1 focus formation in cells – imaging, Selleck Cancer Library (AID 1347162; in the data active = plate-normalised HSF1 focus index below about 0.46); details: human cells, HSF1 nuclear foci imaging, at 10 µM; SSMD: measured here: HSF1 foci SSMD mean; cell count: measured here: cell number; plate-normalised HSF1 focus index: stronger effect = lower value
# [16] = drug combination growth inhibition, ovarian cancer – cell-based, oncology-focused library, rucaparib conditional, profiling panel (AID 1508598); details: patient-derived ovarian cancer cells, CellTiter-Glo viability, 144 h, stronger effect = lower value
# [17] = stronger effect = lower value, cell number ratio, induced over uninduced
# [18] = measured here: relative caspase fold change +Dox/-Dox
# [19] = measured here: total cells with miR-34 induction, stronger effect = lower value
# [20] = measured here: total cells without miR-34 induction
# [21] = MELAS cybrid survival, CellTiter-Glo 48 h, stronger effect = higher value
# [22] = Rieske KO mouse fibroblast survival, CellTiter-Glo 72 h
compound,measurement,setting,value
COc1cc2nccc(Oc3ccc(NC(=O)Nc4ccc(F)cc4F)c(F)c3)c2cc1OC,remaining activity,[1],115% (inactive)
same,AC50,[2],5.25 µM (active)
same,outcome,[3],inactive
same,AC50,[4],3.32 µM (active)
same,outcome,[5],inactive
same,AC50,[6],4.17 µM (active)
same,fold change,[7]; [17],0.97 (inactive) and 0.906 (inactive)
same,fold change,[7]; [18],1.3 and 1.55
same,cell count,[7]; [19],1960 and 2970
same,cell count,[7]; [20],2020 and 3280
same,z-score,[8]; [21],-0.553 (inactive)
same,z-score,[8]; [22],0.363
same,z-score,[9],-0.37 (inactive)
Cc1ccc(/C=N/NC(=O)c2ccccc2Oc2ccccc2)o1,remaining activity,[1],79% (inactive)
same,outcome,[2],inactive
same,outcome,[3],inactive
same,outcome,[4],inactive
same,outcome,[5],inactive
same,outcome,[6],inactive
same,outcome,[10],inactive
same,fold change,[7]; [17],0.862 (inactive)
same,fold change,[7]; [18],1.34
same,cell count,[7]; [19],7340
same,cell count,[7]; [20],8520
same,z-score,[9],-0.2 (inactive)
Cc1[nH]c(/C=C2\C(=O)Nc3ccccc32)c(C)c1CCC(=O)O,remaining activity,[1],95.9% (inactive)
same,AC50,[2],16.6 µM (active)
same,AC50,[3],16.6 µM (active)
same,fold change,[7]; [17],0.887 (inactive)
same,fold change,[7]; [18],1.48
same,cell count,[7]; [19],5970
same,cell count,[7]; [20],6730
same,z-score,[9],0.51 (inactive)
COC1CCC(C(=O)c2ccc3nc4c(cc3c2)CCCO4)CC1 (configuration not stated),remaining activity,[1],99.8% (inactive)
same,outcome,[2],inactive
same,AC50,[3],20.9 µM (active)
same,AC50,[11],9.35 µM (active)
same,outcome,[12],inactive
same,outcome,[4],inactive
same,outcome,[10],inactive
same,fold change,[7]; [17],0.932 (inactive)
same,fold change,[7]; [18],1.27
same,cell count,[7]; [19],8170
same,cell count,[7]; [20],8760
same,z-score,[9],0.32 (inactive)
CC(Oc1ccc(O)cc1)(P(=O)(O)O)P(=O)(O)O,remaining activity,[1],115% (inactive)
same,outcome,[2],inactive
same,outcome,[13],inactive
same,outcome,[3],inactive
same,outcome,[11],inactive
same,outcome,[12],inactive
same,outcome,[5],inactive
same,outcome,[6],inactive
same,outcome,[10],inactive
same,fold change,[7]; [17],0.98 (inactive)
same,fold change,[7]; [18],0.597
same,cell count,[7]; [19],9020
same,cell count,[7]; [20],9200
same,z-score,[9],-0.285 (inactive)
O=c1cc(-c2cccc3c2Sc2ccccc2S3)oc(N2CCOCC2)c1,parasite load remaining,[14],39.8% (inactive)
same,viability,[14],161%
same,remaining activity,[1],94.8% (inactive)
same,outcome,[2],inactive
same,outcome,[13],inactive
same,outcome,[3],inactive
same,outcome,[5],inactive
same,outcome,[6],inactive
same,fold change,[7]; [17],0.936 (inactive) and 1.01 (inactive)
same,fold change,[7]; [18],1.11 and 2.27
same,cell count,[7]; [19],5990 and 5760
same,cell count,[7]; [20],6400 and 5730
same,SSMD,[15],2.97
same,cell count,[15],6680
same,plate-normalised HSF1 focus index,[15],1.15 (inactive)
same,z-score,[8]; [21],-0.376 (inactive)
same,z-score,[8]; [22],1.02
same,viability,"[16]; at 0.000305 µM, OCI-C5x cells, with rucaparib 10 µM, 100% = cells with rucaparib alone",113% (inactive)
same,viability,"[16]; at 0.000305 µM, OCI-C5x cells, without rucaparib",119% (inactive)
same,viability,"[16]; at 0.000305 µM, OCI-P5x cells, with rucaparib 20 µM, 100% = cells with rucaparib alone",105% (inactive)
same,viability,"[16]; at 0.000305 µM, OCI-P5x cells, without rucaparib",109% (inactive)
same,viability,"[16]; at 0.00122 µM, OCI-C5x cells, with rucaparib 10 µM, 100% = cells with rucaparib alone",122% (inactive)
same,viability,"[16]; at 0.00122 µM, OCI-C5x cells, without rucaparib",121% (inactive)
same,viability,"[16]; at 0.00122 µM, OCI-P5x cells, with rucaparib 20 µM, 100% = cells with rucaparib alone",104% (inactive)
same,viability,"[16]; at 0.00122 µM, OCI-P5x cells, without rucaparib",106% (inactive)
same,viability,"[16]; at 0.00488 µM, OCI-C5x cells, with rucaparib 10 µM, 100% = cells with rucaparib alone",118% (inactive)
same,viability,"[16]; at 0.00488 µM, OCI-C5x cells, without rucaparib",119% (inactive)
same,viability,"[16]; at 0.00488 µM, OCI-P5x cells, with rucaparib 20 µM, 100% = cells with rucaparib alone",100% (inactive)
same,viability,"[16]; at 0.00488 µM, OCI-P5x cells, without rucaparib",103% (inactive)
same,viability,"[16]; at 0.0195 µM, OCI-C5x cells, with rucaparib 10 µM, 100% = cells with rucaparib alone",117% (inactive)
same,viability,"[16]; at 0.0195 µM, OCI-C5x cells, without rucaparib",132% (inactive)
same,viability,"[16]; at 0.0195 µM, OCI-P5x cells, with rucaparib 20 µM, 100% = cells with rucaparib alone",98% (active)
same,viability,"[16]; at 0.0195 µM, OCI-P5x cells, without rucaparib",64.5% (active)
same,viability,"[16]; at 0.0781 µM, OCI-C5x cells, with rucaparib 10 µM, 100% = cells with rucaparib alone",116% (inactive)
same,viability,"[16]; at 0.0781 µM, OCI-C5x cells, without rucaparib",119% (inactive)
same,viability,"[16]; at 0.0781 µM, OCI-P5x cells, with rucaparib 20 µM, 100% = cells with rucaparib alone",106% (inactive)
same,viability,"[16]; at 0.0781 µM, OCI-P5x cells, without rucaparib",103% (inactive)
same,viability,"[16]; at 0.313 µM, OCI-C5x cells, with rucaparib 10 µM, 100% = cells with rucaparib alone",108% (inactive)
same,viability,"[16]; at 0.313 µM, OCI-C5x cells, without rucaparib",126% (inactive)
same,viability,"[16]; at 0.313 µM, OCI-P5x cells, with rucaparib 20 µM, 100% = cells with rucaparib alone",91.8% (active)
same,viability,"[16]; at 0.313 µM, OCI-P5x cells, without rucaparib",105% (inactive)
same,viability,"[16]; at 1.25 µM, OCI-C5x cells, with rucaparib 10 µM, 100% = cells with rucaparib alone",111% (inactive)
same,viability,"[16]; at 1.25 µM, OCI-C5x cells, without rucaparib",127% (inactive)
same,viability,"[16]; at 1.25 µM, OCI-P5x cells, with rucaparib 20 µM, 100% = cells with rucaparib alone",108% (inactive)
same,viability,"[16]; at 1.25 µM, OCI-P5x cells, without rucaparib",107% (inactive)
same,viability,"[16]; at 5 µM, OCI-C5x cells, with rucaparib 10 µM, 100% = cells with rucaparib alone",88.8% (active)
same,viability,"[16]; at 5 µM, OCI-C5x cells, without rucaparib",131% (inactive)
same,viability,"[16]; at 5 µM, OCI-P5x cells, with rucaparib 20 µM, 100% = cells with rucaparib alone",66.3% (active)
same,viability,"[16]; at 5 µM, OCI-P5x cells, without rucaparib",27.9% (active)
same,z-score,[9],-0.18 (inactive)
Cc1cc(NC(=O)Nc2ccc(N(C)C)cc2)c2cc(F)cc(F)c2n1,remaining activity,[1],98.2% (inactive)
same,outcome,[2],inactive
same,outcome,[13],inactive
same,outcome,[3],inactive
same,outcome,[12],inactive
same,outcome,[5],inactive
same,outcome,[6],inactive
same,outcome,[10],inactive
same,fold change,[7]; [17],0.902 (inactive) and 0.887 (inactive)
same,fold change,[7]; [18],0.91 and 0.717
same,cell count,[7]; [19],6380 and 7970
same,cell count,[7]; [20],7070 and 8990
same,z-score,[8]; [21],1.11 (inactive)
same,z-score,[8]; [22],-0.687
same,z-score,[9],-0.32 (inactive)
O=C(O)CCc1ccc(NCc2cccc(Oc3ccccc3)c2)cc1,remaining activity,[1],92.7% (inactive)
same,outcome,[2],inactive
same,outcome,[13],inactive
same,outcome,[3],inactive
same,outcome,[11],inactive
same,outcome,[12],inactive
same,outcome,[4],inactive
same,outcome,[5],inactive
same,outcome,[6],inactive
same,outcome,[10],inactive
same,SSMD,[15],3.5
same,cell count,[15],6830
same,plate-normalised HSF1 focus index,[15],1.21 (inactive)
same,z-score,[8]; [21],-0.374 (inactive)
same,z-score,[8]; [22],0.82
same,z-score,[9],0.215 (inactive) and -0.155 (inactive)
CCOc1cc(C(=O)Nc2ccc(Cl)c(-c3nc4ccccc4[nH]3)c2)cc(OCC)c1OCC,remaining activity,[1],119% (inactive)
same,outcome,[2],inactive
same,AC50,[13],10.5 µM (active)
same,outcome,[5],inactive
same,outcome,[10],inactive
same,fold change,[7]; [17],0.991 (inactive)
same,fold change,[7]; [18],0.843
same,cell count,[7]; [19],5960
same,cell count,[7]; [20],6020
same,SSMD,[15],4.38
same,cell count,[15],6790
same,plate-normalised HSF1 focus index,[15],1.26 (inactive)
same,z-score,[9],0.375 (inactive)
NC(=O)c1ccc2[nH]ccc2c1,parasite load remaining,[14],32.8% (inactive)
same,viability,[14],70.2%
same,remaining activity,[1],89.5% (inactive)
same,outcome,[2],inactive
same,outcome,[13],inactive
same,outcome,[3],inactive
same,outcome,[12],inactive
same,outcome,[4],inactive
same,outcome,[5],inactive
same,fold change,[7]; [17],1.06 (inactive) and 0.993 (inactive)
same,fold change,[7]; [18],0.967 and 0.869
same,cell count,[7]; [19],10600 and 9670
same,cell count,[7]; [20],10000 and 9740
same,z-score,[9],1.08 (inactive) and 0.045 (inactive)

# From PubChem BioAssay
